In the library only some 1.4% were active in any assay of this set; here they are far more common.
Bcl-xL primary = Bcl-xL (human) inhibition; AID 2129; hit rate 0.7% among 320,000; GST-Bcl-xL / FITC-Bim BH3 peptide fluorescence polarization; inhibition, % at 10.9 µM;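 active = inhibition above the mean of all tested compounds plus 3 SD, cutoff set per campaign, cut at about 30% in these data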;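 note: 0% = DMSO wells and 100% = unlabeled Bim-BH3 peptide competitor; inhibitors lower millipolarization by displacing the labeled peptide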
Target sequence (Q07817 whole entry, looked up): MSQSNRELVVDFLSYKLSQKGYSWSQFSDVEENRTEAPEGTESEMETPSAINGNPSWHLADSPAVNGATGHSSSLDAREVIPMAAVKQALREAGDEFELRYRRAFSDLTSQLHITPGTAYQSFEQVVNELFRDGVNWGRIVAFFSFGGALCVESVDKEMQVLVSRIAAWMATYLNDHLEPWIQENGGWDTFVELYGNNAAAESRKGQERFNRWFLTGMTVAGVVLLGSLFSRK
MCL1-BIM inh = disrupts human MCL1 binding to BIM-BH3 peptide. GST-MCL1 / FITC-Bim-BH3 fluorescence polarization. inhibition, % at 10.9 µM. hit rate 0.68% among 320,000;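 active = inhibition above the mean inhibition of all tested compounds plus 3 SD, set per campaign, cut at about 40% in these data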;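 note: 0% = DMSO wells and 100% = unlabeled Bim-BH3 peptide control; higher means more loss of mP so more displacement of Bim peptide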
Target sequence (Q07820 whole entry, looked up): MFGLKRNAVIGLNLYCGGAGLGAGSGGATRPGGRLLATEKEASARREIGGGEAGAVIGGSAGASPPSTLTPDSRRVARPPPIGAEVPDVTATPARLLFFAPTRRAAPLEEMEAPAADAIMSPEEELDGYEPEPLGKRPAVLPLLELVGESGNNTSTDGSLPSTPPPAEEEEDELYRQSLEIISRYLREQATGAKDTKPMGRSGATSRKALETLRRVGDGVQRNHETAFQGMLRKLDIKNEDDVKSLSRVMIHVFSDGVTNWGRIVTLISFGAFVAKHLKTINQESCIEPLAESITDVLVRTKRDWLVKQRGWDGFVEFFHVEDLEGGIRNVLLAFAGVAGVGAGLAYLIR
GLD-1 TGE inh = GLD-1-TGE RNA interaction inhibition (C. elegans) | purified GLD-1 + fluorescein TGE RNA, fluorescence polarization | inhibition, % at 5.96 µM | Q17339 | hit rate 0.44% among 320,000;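 active = percent inhibition above a per-plate cutoff, the plate mean of test compounds plus 3 SD, cut at about 30% in these data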;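 note: 0% = DMSO wells with GLD-1 and probe and 100% = wells lacking GLD-1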
MEX-5 binding = C. elegans MEX-5 TCR-2 RNA binding activity | MEX-5/FITC-TCR2 RNA binding, fluorescence polarization; active compounds read low | activity score (negative = inhibition of binding), % at 10 µM | hit rate 0.38% among 300,000 | AID 1832;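 active = inhibition past about -25% in most replicates, and total fluorescence under double the plate's negative control median, limit read from the data; inconclusive = replicates evenly split on the limit, or fluorescence at least double controls; inactive = too little inhibition in most replicates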;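 note: 0% = DMSO and -100% = 5 µM competing unlabeled TCR2 RNA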
eLon inh = E. coli protease La inhibition | P0A9M0 | purified E. coli Lon protease, fluorescence polarization | inhibition, % at 7.94 µM | hit rate 0.42% among 360,000; in the data active = inhibition above about 13%, passing the limit was not always enough;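 note: 0% = enzyme with probe and DMSO and 100% = no enzyme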
BCLXL inh confirm = counter-screen for MCL1 inhibitors: confirmation of human Bcl-xL inhibitors | shares compounds with MCL1-BIM inh | GST-Bcl-xL / FITC-Bim BH3 peptide FP binding | inhibition, % at 10.9 µM | hit rate 54% among 1,700 | AID 2166;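 active = inhibition above a cutoff equal to the mean inhibition of all tested compounds plus 3 SD, cut at about 30% in these data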;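 note: 0% = DMSO wells and 100% = unlabeled Bim BH3 control peptide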
MCL1 inh confirm = confirmation of human MCL1 and BIM-BH3 interaction inhibitors; shares compounds with MCL1-BIM inh; inhibition, % at 10.9 µM; hit rate 61% among 1,700; GST-MCL1 / FITC-Bim-BH3 fluorescence polarization;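 active = inhibition above the average of all tested compounds plus 3 SD, cut at about 40% in these data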;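 note: 0% = DMSO wells and 100% = unlabeled Bim-BH3 control peptide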
An asterisk follows results filed as active; ? = inconclusive; · = no result given.

SMILES	Bcl-xL primary	MCL1-BIM inh	GLD-1 TGE inh	MEX-5 binding	eLon inh	BCLXL inh confirm	MCL1 inh confirm
Cc1ccc(Cl)c(NC(=O)COC(=O)c2nn(C)c(=O)c3ccccc23)c1Cl	1.1	-5.3	4.7	·	8.1	·	·
O=C(CSc1ccccn1)Nc1ccc2c(c1)C(=O)c1ccccc1C2=O	14.1	54.9*	4.0	-2.4	1.6	29.4	60.4*
N#Cc1c(N2CCCC(O)C2)nc(N)c2c(N)nc3c(c12)CC(=O)N3C12CC3CC(CC(C3)C1)C2 (configuration not stated)	28.4	54.4*	12.1	·	35.1*	18.2	22.3
O=[N+]([O-])c1ccc(N/N=C2/CCCCC2c2ccccn2)cc1 (configuration not stated)	·	·	·	2.6	-6.2	·	·
CCOC(=O)c1c(NC(=O)CSc2ncn[nH]2)sc(C(C)=O)c1C	0.6	-7.5	-0.6	-1.5	-7.1	·	·
Cc1cccc(NC(=O)CN2C(=O)N/C(=C/c3ccc(C)o3)C2=O)c1	11.0	15.1	18.2	2.5	-7.2	·	·
COc1ccc(CN2C(=O)Cc3c2nc(N)c2c(N)nc(N4CCCCC4)c(C#N)c32)cc1	44.5*	65.8*	16.1	-2.5	·	5.6	-4.4
COc1ccc(NC(=O)/C=C/c2ccco2)cn1	11.6	16.4	10.3	-4.1	-1.8	·	·
Nc1ccc(S(=O)(=O)Nc2nccc(/C=C/c3ccccc3F)n2)cc1	3.8	8.0	5.6	0.7	1.8	·	·
COc1ccc(NC(=O)C2Cc3c(-c4ccccc4Oc4ccccc4)ccnc3O2)cc1 (configuration not stated)	·	·	·	·	-7.8	·	·
COc1cccc(-c2nc(-c3ccccn3)no2)c1OC	5.8	0.5	-3.7	-1.7	4.2	·	·
O=C(NCCc1ccccc1)c1ccc2nc(-c3ccco3)c(-c3ccco3)nc2c1	28.9	40.0*	8.2	-0.6	3.3	42.5*	75.0*
CC(=O)OCC1=C(C(=O)O)N2C(=O)C(NC(=O)c3ccc(COc4c(C)cccc4Cl)o3)C2SC1 (configuration not stated)	24.6	43.0*	-2.9	2.9	-0.9	17.1	51.0*
O=C(COC(=O)c1ccc(S(=O)(=O)N2CCCC2)cc1)NCc1cccs1	-8.2	-9.2	4.9	0.7	0.7	·	·
Cc1ccc(N=Cc2cc(Cc3ccccc3Cl)cc([N+](=O)[O-])c2O)c(O)c1	43.8*	47.3*	-2.7	-10.1	-3.0	7.0	47.2*
O=C(N/N=C/c1cc([N+](=O)[O-])cc([N+](=O)[O-])c1O)/C(=C\c1cccs1)NC(=O)c1ccccc1	8.0	20.6	4.9	-0.2	-6.5	·	·
O=C(CN1CCOCC1)NNC(=S)Nc1ccc(Cl)cc1	-0.8	55.3*	-6.9	-1.7	-11.0	14.9	20.0
CC(=O)N1N=C(c2ccc(Cl)cc2)CC1c1ccco1 (configuration not stated)	4.5	40.4*	-0.3	1.5	7.6	4.5	6.2
CCc1nc2c(OCCC3CCCCC3)cccn2c1N(C)C(=O)c1ccccc1F	·	·	·	·	4.3	·	·
Cc1cc2c(cc1[N+](=O)[O-])NC(CNC(C)C)CC2 (configuration not stated)	97.5*	96.0*	50.8*	-0.2	0.1	5.2	4.0
CC1(OC(=O)c2ccc(Cl)nc2)C(=O)C=C2C=C(C3CC3)OC=C2C1=O (configuration not stated)	73.7*	87.0*	75.6*	-50.3*	·	83.2*	121.5*
O=C(/C=C1\NC2(CCCC2)Cc2ccccc21)C(=O)N/N=C/c1ccc(O)c(O)c1	4.5	41.6*	-5.4	-4.5	6.4	30.7*	43.0*
CCOc1ccccc1C(=O)NCC(=O)NC(C)c1ccc(-n2ccnc2)cc1 (configuration not stated)	-0.1	1.3	2.1	0.1	-9.9	·	·
Cc1c(NS(=O)(=O)c2cc(C(=O)NCCN(C)C)ccc2Cl)c(=O)n(-c2ccccc2)n1C	16.9	75.5*	-6.8	2.1	-7.5	7.4	11.4
Cc1cc2ccccc2n1CCNC(=O)Cc1ccccc1	7.2	7.6	16.0	-1.1	9.4	·	·
SMILES	Bcl-xL primary	MCL1-BIM inh	GLD-1 TGE inh	MEX-5 binding	eLon inh	BCLXL inh confirm	MCL1 inh confirm
CCOC(=O)C1=C(COC(=O)CCNS(=O)(=O)c2ccc(C)c(C)c2)NC(=O)NC1C (configuration not stated)	-4.9	-15.6	3.6	·	4.7	·	·
CCCCCCCCCCCC1=C(O)C(=O)C=C(O)C1=O	8.4	52.4*	3.6	-0.8	4.2	45.8*	75.5*
O=C(Nc1ccc(C(F)(F)F)cc1)N1CCN(C(=O)c2ccco2)CC1	1.0	6.2	-1.8	2.7	3.1	·	·
N#Cc1c(SCC(=O)Nc2nncs2)sc2c(O)cc(=O)[nH]c12	34.3*	69.9*	-5.1	-13.9	-15.3	24.9	53.4*
CC(=O)Nc1ccc2cc3ccc(NC(C)=O)cc3nc2c1	60.2*	62.8*	-2.6	-35.6*	6.1	155.6*	194.8*
O=C(N1CCN(c2ccccc2)CC1)C1(c2cccs2)CCOCC1	-6.4	-5.7	8.9	2.2	-12.4	·	·
COC(=O)c1ccc(N)c(N=CC2=C(O)CC(C)(C)CC2=O)c1	87.0*	89.1*	72.6*	1.2	-61.5	7.2	14.8
CCCCC1=CC2=CC(=O)C(C)(OC(=O)c3ccco3)C(=O)C2=CO1 (configuration not stated)	43.0*	49.1*	62.0*	-36.4*	·	32.8*	62.2*
COc1ccc(Cc2nnc(NC(=O)Cc3cccs3)s2)cc1OC	9.9	73.4*	-4.9	1.9	-9.7	25.1	79.6*
O=C1CCCC2=C1C(c1ccc(O)c(O)c1)Nc1ccc3ncccc3c12 (configuration not stated)	36.2*	49.9*	6.6	-6.8	2.6	41.1*	57.5*
CCC(/C=N/NC(=O)C1COc2ccccc2O1)CC (configuration not stated)	-4.7	2.4	2.4	0.0	3.0	·	·
c1ccc2sc(N3CCN(Cc4nnnn4CC4CCCO4)CC3)nc2c1 (configuration not stated)	-0.5	1.1	0.1	-2.4	-2.8	·	·
O=C(O)c1ccc2nc(-c3ccccc3)c(-c3ccccc3)nc2c1	5.0	7.6	1.6	0.0	-9.9	·	·
O=c1cc2oc3cc(O)c(O)cc3c(-c3ccccc3[N+](=O)[O-])c-2cc1O	31.0*	86.5*	8.4	-10.7	2.9	61.6*	103.5*
COc1ccc(C(=O)C[n+]2cc(Br)cc3ccccc32)cc1[N+](=O)[O-]	54.0*	74.8*	-86.0	-0.8	-61.7	21.9	24.1
COC1=CC(=O)C(O)=C(CCCCCCC/C=C/CCCCCCCC2=C(O)C(=O)C=C(OC)C2=O)C1=O	45.1*	106.9*	4.5	1.4	1.2	32.2*	81.4*
CCN(CC)C(=O)c1[nH]cnc1C(=O)NCc1ccc(CNC(=O)OC(C)(C)C)cc1	3.6	5.1	-2.1	·	4.8	·	·
